The values below come from paper PMC7862700, “An all-to-all approach to the identification of sequence-specific readers for epigenetic DNA modifications on cytosine”.

In one experiment the target is T1, ERF (Homo sapiens, UniProt P50548 1-548).
T1 sequence: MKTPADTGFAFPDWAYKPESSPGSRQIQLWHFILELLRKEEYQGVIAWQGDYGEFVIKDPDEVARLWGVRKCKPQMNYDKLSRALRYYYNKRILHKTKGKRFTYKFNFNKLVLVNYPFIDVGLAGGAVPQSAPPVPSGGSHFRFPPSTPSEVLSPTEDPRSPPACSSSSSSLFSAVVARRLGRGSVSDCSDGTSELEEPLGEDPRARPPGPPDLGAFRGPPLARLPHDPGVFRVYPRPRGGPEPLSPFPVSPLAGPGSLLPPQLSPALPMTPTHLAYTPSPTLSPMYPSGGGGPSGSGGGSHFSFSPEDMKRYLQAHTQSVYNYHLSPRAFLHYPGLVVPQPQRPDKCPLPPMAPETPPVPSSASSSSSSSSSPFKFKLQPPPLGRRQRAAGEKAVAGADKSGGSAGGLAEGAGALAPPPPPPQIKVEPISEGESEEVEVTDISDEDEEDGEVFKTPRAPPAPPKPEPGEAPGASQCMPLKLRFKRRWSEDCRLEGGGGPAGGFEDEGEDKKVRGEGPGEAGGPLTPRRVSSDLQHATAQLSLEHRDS
The experiment is described as follows: DAPPL (digital affinity profiling via proximity ligation, sequencing); 10 mM Tris-HCl pH 7.5, 50 mM NaCl, 1 mM DTT, 4% glycerol, room temperature, 30 min; GST-TFs on glutathione beads, 16-mer random dsDNA library, 0.1% formaldehyde crosslink after washing; high values mean tight binding. The following applies: protein: recombinant; tags: N-terminal GST; dsDNA, one strand shown. A digest of the protocol:
(§1)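 After expression in yeast as GST fusions, human transcription factors were bound to glutathione beads, DNA-barcoded and mixed with a tag-only sample. The pools were incubated with 200 nmole of a 16-mer random double-stranded DNA library in Tris/NaCl/DTT/glycerol buffer (30 min, room temperature), washed and crosslinked with 0.1% formaldehyde. Proximity ligation with BsaI/T4 ligase ran for 1 h at 37 °C, before PCR amplification and sequencing on an Illumina NextSeq500. Binding signal is a hexamer's read frequency for a factor divided by its frequency for the tag-only sample.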
On to ACAATG, for which the binding signal was 1.12 fold enrichment (6-mer frequency, TF over GST control).

As for AATAAC, the binding signal is 1.33 fold enrichment (6-mer frequency, TF over GST control).

As to GCGTCC, the binding signal is 1.32 fold enrichment (6-mer frequency, TF over GST control).

ATTATC: the binding signal was 1.36 fold enrichment (6-mer frequency, TF over GST control).

In the case of CGCCTC, the binding signal is 1.37 fold enrichment (6-mer frequency, TF over GST control).

For the sequence TCTCAA, the binding signal is 1.22 fold enrichment (6-mer frequency, TF over GST control).

On to GATATG, for which the binding signal is 1.09 fold enrichment (6-mer frequency, TF over GST control).

As for CGTCAC, the binding signal was 1.15 fold enrichment (6-mer frequency, TF over GST control).

Take TGTTAC: the binding signal is 1.3 fold enrichment (6-mer frequency, TF over GST control).

Consider CCCGGA, for which the binding signal was 2.32 fold enrichment (6-mer frequency, TF over GST control).

For the sequence AAGGTA, the binding signal is 1.05 fold enrichment (6-mer frequency, TF over GST control).

As to CATGAT, the binding signal was 1 fold enrichment (6-mer frequency, TF over GST control).

Take GTAATC: the binding signal is 1.08 fold enrichment (6-mer frequency, TF over GST control).

In the case of TTTAAT, the binding signal was 1.33 fold enrichment (6-mer frequency, TF over GST control).

With CTCTCC, the binding signal was 1.43 fold enrichment (6-mer frequency, TF over GST control).

Take AAGAAT: the binding signal was 1.2 fold enrichment (6-mer frequency, TF over GST control).

In the case of GTTTCA, the binding signal was 1.35 fold enrichment (6-mer frequency, TF over GST control).

With CACTTC, the binding signal is 3.07 fold enrichment (6-mer frequency, TF over GST control).

Take CTCAAA: the binding signal is 1.11 fold enrichment (6-mer frequency, TF over GST control).

Consider CCCGGC, for which the binding signal was 1.06 fold enrichment (6-mer frequency, TF over GST control).

CCGCAA: the binding signal was 1.19 fold enrichment (6-mer frequency, TF over GST control).

For the sequence AAGTTG, the binding signal is 1.08 fold enrichment (6-mer frequency, TF over GST control).

Regarding GTCCCG, the binding signal was 1.22 fold enrichment (6-mer frequency, TF over GST control).

For TATCTG, the binding signal is 1.2 fold enrichment (6-mer frequency, TF over GST control).

For TTCCCT, the binding signal is 1.58 fold enrichment (6-mer frequency, TF over GST control).

Take TATGCA: the binding signal was 1.25 fold enrichment (6-mer frequency, TF over GST control).

In the case of AAAGGG, the binding signal was 1.09 fold enrichment (6-mer frequency, TF over GST control).

As to TAGCAT, the binding signal was 1.09 fold enrichment (6-mer frequency, TF over GST control).

TGCACT: the binding signal was 1.28 fold enrichment (6-mer frequency, TF over GST control).

For CCGACA, the binding signal is 1.22 fold enrichment (6-mer frequency, TF over GST control).

In the case of CTTACA, the binding signal is 1.34 fold enrichment (6-mer frequency, TF over GST control).

As to GCTCAT, the binding signal was 1.31 fold enrichment (6-mer frequency, TF over GST control).

With TGCTAC, the binding signal is 1.39 fold enrichment (6-mer frequency, TF over GST control).

Turning to CCGGCC, the binding signal was 1.06 fold enrichment (6-mer frequency, TF over GST control).

Turning to GAAGCT, the binding signal was 1.59 fold enrichment (6-mer frequency, TF over GST control).

Turning to GCGACC, the binding signal was 1.13 fold enrichment (6-mer frequency, TF over GST control).

Regarding ATGGCT, the binding signal is 1.27 fold enrichment (6-mer frequency, TF over GST control).

Regarding CATCAC, the binding signal is 1.17 fold enrichment (6-mer frequency, TF over GST control).

Consider CGTTCA, for which the binding signal is 1.2 fold enrichment (6-mer frequency, TF over GST control).

For the sequence ATATTC, the binding signal was 1.08 fold enrichment (6-mer frequency, TF over GST control).

The next experiment has as its target T2, ETV3L (Homo sapiens, UniProt Q6ZN32 1-361).
T2 sequence: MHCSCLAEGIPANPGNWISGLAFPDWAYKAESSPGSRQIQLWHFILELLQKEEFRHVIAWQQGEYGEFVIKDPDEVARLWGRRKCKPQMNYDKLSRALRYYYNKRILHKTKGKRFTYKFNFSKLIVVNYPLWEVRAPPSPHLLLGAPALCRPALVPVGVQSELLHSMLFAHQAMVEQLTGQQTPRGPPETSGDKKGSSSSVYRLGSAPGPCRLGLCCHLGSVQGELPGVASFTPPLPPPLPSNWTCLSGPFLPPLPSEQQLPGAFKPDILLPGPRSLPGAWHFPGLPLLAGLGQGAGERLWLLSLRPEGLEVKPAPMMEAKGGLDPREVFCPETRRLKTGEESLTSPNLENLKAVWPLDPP
The experiment is described as above. Conditions: protein: recombinant; tags: N-terminal GST; dsDNA, one strand shown. A digest of the protocol:
as §1
ACAATG: the binding signal is 1.03 fold enrichment (6-mer frequency, TF over GST control).

For AATAAC, the binding signal is 1.22 fold enrichment (6-mer frequency, TF over GST control).

For GCGTCC, the binding signal was 1.24 fold enrichment (6-mer frequency, TF over GST control).

Regarding ATTATC, the binding signal was 1.39 fold enrichment (6-mer frequency, TF over GST control).

CGCCTC: the binding signal is 1.49 fold enrichment (6-mer frequency, TF over GST control).

Take TCTCAA: the binding signal is 1.28 fold enrichment (6-mer frequency, TF over GST control).

In the case of GATATG, the binding signal was 1.08 fold enrichment (6-mer frequency, TF over GST control).

For CGTCAC, the binding signal was 1.15 fold enrichment (6-mer frequency, TF over GST control).

TGTTAC: the binding signal is 1.41 fold enrichment (6-mer frequency, TF over GST control).

As to CCCGGA, the binding signal is 2.8 fold enrichment (6-mer frequency, TF over GST control).

With AAGGTA, the binding signal is 1.14 fold enrichment (6-mer frequency, TF over GST control).

As for CATGAT, the binding signal is 1.13 fold enrichment (6-mer frequency, TF over GST control).

For GTAATC, the binding signal is 1.12 fold enrichment (6-mer frequency, TF over GST control).

In the case of TTTAAT, the binding signal was 1.37 fold enrichment (6-mer frequency, TF over GST control).

For the sequence CTCTCC, the binding signal was 1.44 fold enrichment (6-mer frequency, TF over GST control).

For AAGAAT, the binding signal is 1.15 fold enrichment (6-mer frequency, TF over GST control).

Take GTTTCA: the binding signal is 1.35 fold enrichment (6-mer frequency, TF over GST control).

Consider CACTTC, for which the binding signal is 3.63 fold enrichment (6-mer frequency, TF over GST control).

Turning to CTCAAA, the binding signal was 1.16 fold enrichment (6-mer frequency, TF over GST control).

CCCGGC: the binding signal was 1.19 fold enrichment (6-mer frequency, TF over GST control).

Take CCGCAA: the binding signal is 1.23 fold enrichment (6-mer frequency, TF over GST control).

AAGTTG: the binding signal is 1.11 fold enrichment (6-mer frequency, TF over GST control).

In the case of GTCCCG, the binding signal is 1.3 fold enrichment (6-mer frequency, TF over GST control).

For TATCTG, the binding signal was 1.41 fold enrichment (6-mer frequency, TF over GST control).

With TTCCCT, the binding signal was 1.69 fold enrichment (6-mer frequency, TF over GST control).

Consider TATGCA, for which the binding signal was 1.27 fold enrichment (6-mer frequency, TF over GST control).

For the sequence AAAGGG, the binding signal was 1.09 fold enrichment (6-mer frequency, TF over GST control).

Consider TAGCAT, for which the binding signal is 1.14 fold enrichment (6-mer frequency, TF over GST control).

Consider TGCACT, for which the binding signal was 1.34 fold enrichment (6-mer frequency, TF over GST control).

As to CCGACA, the binding signal is 1.24 fold enrichment (6-mer frequency, TF over GST control).

In the case of CTTACA, the binding signal was 1.26 fold enrichment (6-mer frequency, TF over GST control).

Regarding GCTCAT, the binding signal was 1.19 fold enrichment (6-mer frequency, TF over GST control).

For the sequence TGCTAC, the binding signal is 1.3 fold enrichment (6-mer frequency, TF over GST control).

CCGGCC: the binding signal was 1.19 fold enrichment (6-mer frequency, TF over GST control).

GAAGCT: the binding signal was 1.58 fold enrichment (6-mer frequency, TF over GST control).

Consider GCGACC, for which the binding signal was 1.14 fold enrichment (6-mer frequency, TF over GST control).

ATGGCT: the binding signal was 1.37 fold enrichment (6-mer frequency, TF over GST control).

As for CATCAC, the binding signal is 1.07 fold enrichment (6-mer frequency, TF over GST control).

As for CGTTCA, the binding signal was 1.25 fold enrichment (6-mer frequency, TF over GST control).

ATATTC: the binding signal is 1.35 fold enrichment (6-mer frequency, TF over GST control).

In the next experiment the target is T3, ETS2 (Homo sapiens, UniProt P15036 1-469).
T3 sequence: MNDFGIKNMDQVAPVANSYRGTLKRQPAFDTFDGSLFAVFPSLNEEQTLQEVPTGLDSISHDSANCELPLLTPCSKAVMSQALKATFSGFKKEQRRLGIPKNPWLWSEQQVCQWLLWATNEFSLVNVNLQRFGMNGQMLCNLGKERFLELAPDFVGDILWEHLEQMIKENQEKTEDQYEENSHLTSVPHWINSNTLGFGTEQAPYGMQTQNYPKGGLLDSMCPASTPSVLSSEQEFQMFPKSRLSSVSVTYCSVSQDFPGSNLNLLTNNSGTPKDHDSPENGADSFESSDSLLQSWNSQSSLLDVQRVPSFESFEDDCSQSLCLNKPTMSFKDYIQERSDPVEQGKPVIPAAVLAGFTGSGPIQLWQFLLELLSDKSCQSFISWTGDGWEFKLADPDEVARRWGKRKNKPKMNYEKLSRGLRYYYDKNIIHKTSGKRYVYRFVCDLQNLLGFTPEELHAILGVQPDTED
The experiment is described as above. The following applies: protein: recombinant; tags: N-terminal GST; dsDNA, one strand shown. In outline: as §1
With ACAATG, the binding signal is 1.09 fold enrichment (6-mer frequency, TF over GST control).

Regarding AATAAC, the binding signal was 1.27 fold enrichment (6-mer frequency, TF over GST control).

For GCGTCC, the binding signal is 1.18 fold enrichment (6-mer frequency, TF over GST control).

For the sequence ATTATC, the binding signal was 1.29 fold enrichment (6-mer frequency, TF over GST control).

Turning to CGCCTC, the binding signal is 1.27 fold enrichment (6-mer frequency, TF over GST control).

As for TCTCAA, the binding signal is 1.25 fold enrichment (6-mer frequency, TF over GST control).

With GATATG, the binding signal was 1.18 fold enrichment (6-mer frequency, TF over GST control).

CGTCAC: the binding signal is 1.27 fold enrichment (6-mer frequency, TF over GST control).

Take TGTTAC: the binding signal was 1.39 fold enrichment (6-mer frequency, TF over GST control).

As for CCCGGA, the binding signal is 2.98 fold enrichment (6-mer frequency, TF over GST control).

On to AAGGTA, for which the binding signal is 1.11 fold enrichment (6-mer frequency, TF over GST control).

As to CATGAT, the binding signal is 1.07 fold enrichment (6-mer frequency, TF over GST control).

On to GTAATC, for which the binding signal is 1.16 fold enrichment (6-mer frequency, TF over GST control).

With TTTAAT, the binding signal was 1.37 fold enrichment (6-mer frequency, TF over GST control).

With CTCTCC, the binding signal was 1.43 fold enrichment (6-mer frequency, TF over GST control).

Take AAGAAT: the binding signal was 1.11 fold enrichment (6-mer frequency, TF over GST control).

Regarding GTTTCA, the binding signal is 1.34 fold enrichment (6-mer frequency, TF over GST control).

Regarding CACTTC, the binding signal is 3.66 fold enrichment (6-mer frequency, TF over GST control).

Turning to CTCAAA, the binding signal was 1.2 fold enrichment (6-mer frequency, TF over GST control).

For the sequence CCCGGC, the binding signal is 1.16 fold enrichment (6-mer frequency, TF over GST control).
